Screening data: PubChem, several laboratories
This is a sample that favours compounds with a hit; in the whole collection about 3% have one here.
Mcl1 Noxa PPI – disrupts binding of human Mcl-1 to Noxa peptide. Q07820. TR-FRET Mcl-1/Noxa peptide binding, 2 h. inhibition, % at 21.7 µM. hit rate 1.5% among 220,000. AID 1022;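 active = compounds that cut the protein-peptide binding signal by more than 50% relative to plate controls in a single-dose test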;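 also: His-tagged Mcl-1 with rhodamine Noxa BH3 peptide and terbium anti-His antibody; 0% = Mcl-1 plus Noxa peptide wells and 100% = peptide-only wells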
Target sequence (Q07820 whole entry, looked up): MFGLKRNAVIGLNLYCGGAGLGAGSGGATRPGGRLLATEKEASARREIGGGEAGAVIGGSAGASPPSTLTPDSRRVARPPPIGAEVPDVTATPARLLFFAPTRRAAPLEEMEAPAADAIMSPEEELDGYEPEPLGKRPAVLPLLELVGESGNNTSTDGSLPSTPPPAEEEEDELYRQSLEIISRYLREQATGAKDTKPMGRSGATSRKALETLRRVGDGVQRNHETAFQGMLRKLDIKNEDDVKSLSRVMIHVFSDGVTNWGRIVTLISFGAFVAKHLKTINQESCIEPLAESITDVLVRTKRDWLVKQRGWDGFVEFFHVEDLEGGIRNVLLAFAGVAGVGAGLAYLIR
14-3-3 Bad PPI – disrupts binding of bovine 14-3-3 zeta to phospho-Bad peptide; P63103; TR-FRET 14-3-3zeta/Dy647-pBad peptide displacement, 1 h; inhibition, % at 21.7 µM; hit rate 0.71% among 220,000;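 active = inhibition above about 70%, limit read from the data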;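 also: 0% = full 14-3-3 plus peptide FRET controls and 100% = background without 14-3-3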
Mcl1-Bid inh – Mcl-1/Bid interaction inhibition; Q07820; hit rate 0.97% among 220,000; inhibition, % at 21.7 µM; TR-FRET Mcl-1/Bid-Dy647 peptide binding, 1536-well;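 active = compounds that cut the binding signal by more than half at the single screening dose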;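 also: His-tagged Mcl-1 with europium anti-His antibody binding Bid BH3 peptide; 0% = Mcl-1 plus peptide wells and 100% = peptide-only wells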
Mcl-1 Bim block – inhibitors of Bim-Mcl-1 interaction, human; Q07820; Bead-based flow cytometry, Bim peptide-Mcl-1 binding; inhibition, % at 10 µM; hit rate 0.1% among 190,000; AID 1009; in the data active = inhibition above about 40%;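 also: 0% = no compound tracer wells and 100% = peptide blocker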
Arbovirus anti – antivirals against arbovirus infection; inhibition, % at 10 µM; hit rate 0.37% among 200,000; arbovirus infection cell-based antiviral screen; in the data active = inhibition above about 30%
* marks the source's active call; other numbers are inactive results; . = no result given.

SMILES | Mcl1 Noxa PPI | 14-3-3 Bad PPI | Mcl1-Bid inh | Mcl-1 Bim block | Arbovirus anti
COc1ccc(CN2CCCCC2c2cccnc2)cc1C (stereo unspecified) | 13 | 55 | -8 | 2 | 3
CN(C)c1ccc(C=C2C(=O)NC(=O)NC2=O)cc1[N+](=O)[O-] | 1 | -1 | -38 | 9 | 3
CN1CCC(N(C)c2nc(-c3ccc([N+](=O)[O-])cc3)nc3ccccc23)CC1 | 94* | 2 | -2 | 0 | -42
O=c1c(C=Nc2cccnc2Cl)c(O)n(CCCCl)c(=O)n1C1CCCCC1 | 17 | -27 | -4 | 8 | -1
C[C@H]1CCCC(=O)CCCCCc2cc(O)cc(O)c2C(=O)O1 | 2 | -5 | -1 | 1 | 11
O=[N+]([O-])c1cccc(C2N3CCCN23)c1 (stereo unspecified) | -2 | 2 | 2 | 1 | 0
CN1/C(=C\C=C2C(=O)NC(=S)NC2=O)C(C)(C)c2ccccc21 | -35 | -24 | 82* | -3 | -1
Cc1ccc(OP(=O)(NC(C)c2ccccc2)Oc2ccc(C)cc2)cc1 (stereo unspecified) | 12 | -6 | -14 | -5 | -7
C[N+]1(C)C2CCC1CC(OC(=O)C(CO)c1ccccc1)C2 (stereo unspecified) | 21 | 91* | -14 | 0 | 0
CCC(=Nc1ccccc1NC(C)=O)c1c(O)n(C)c(=O)n(C)c1=O | 1 | -14 | -7 | -2 | 4
Cn1c(O)c(/C=C/C=Nc2ccccc2)c(=O)n(C)c1=S | 70* | 5 | 56* | -4 | 2
CN1CCN(c2cc(N3CCCC3)c([N+](=O)[O-])cc2F)CC1 | -6 | -18 | -29 | -2 | -8
O=C(Cc1ccccc1)OCCNC(=O)c1cccnc1 | 13 | 71* | 47 | 92* | 0
c1ccc(CCN2CCC(N3CCN(c4ccccc4)CC3)CC2)cc1 | 11 | 15 | -16 | -2 | -8
CN(C)CP(=O)(O)CN(C)C=O | -20 | 91* | -40 | 2 | 3
CC1(C)OC(c2ccccc2)=C/C(=C/C=C2C(=O)NC(=S)NC2=O)O1 | -30 | -12 | -24 | 26 | 10
Cc1ccc(-n2c(O)c(C=NCc3ccco3)c(=O)[nH]c2=S)cc1C | -14 | 10 | -14 | . | .
CCCCN1C(=O)/C(=C/C=C/c2ccco2)C(=O)NC1=S | 96* | 58 | 76* | -1 | -10
CCN1CCN(c2cc(N3CCCC3)c(F)cc2[N+](=O)[O-])CC1 | 65* | -5 | -20 | -3 | -9
CCN(CC)CCNCC(=O)Nc1ccc(Cl)cc1C(=O)c1ccccc1 | 26 | 86* | 15 | 3 | 8
COc1ccc2c(CN3CC=C(c4ccccc4)CC3)cc(=O)oc2c1 | 17 | 15 | 2 | 36 | 2
CN(C)c1ccc(C=C2C(=O)NC(=S)NC2=O)cc1[N+](=O)[O-] | 65* | 1 | -11 | -2 | -6
C[N+]1(C)[C@@H]2CC[C@H]1CC(OC(=O)C(CO)c1ccccc1)C2 (stereo partly specified) | 13 | -3 | -14 | -4 | 1
COc1cccc(N2C(=O)NC(=O)/C(=C/c3ccc4c5c(cccc35)CC4)C2=O)c1 | 52* | 29 | 9 | -6 | -3
O=C(O)c1cccc2c1NC(c1cccc([N+](=O)[O-])c1)C1CC(Sc3ccccc3[N+](=O)[O-])C(Cl)C21 (stereo unspecified) | 98* | 26 | 43 | -2 | 0
SMILES | Mcl1 Noxa PPI | 14-3-3 Bad PPI | Mcl1-Bid inh | Mcl-1 Bim block | Arbovirus anti
Cn1c(O)c(C(c2ccccn2)c2c(O)n(C)c(=S)[nH]c2=O)c(=O)[nH]c1=S | 4 | 77* | 4 | 2 | 8
CCCCN(Cc1ccccc1)C1CCN(CCc2ccccc2)CC1 | 51* | 17 | 16 | -7 | 15
COC(=O)C1C(OC(=O)c2ccccc2)CC2CCC1N2C (stereo unspecified) | 13 | -2 | 12 | -5 | 7
O=C(O)c1ccc2c(c1)C1C(Cl)C(Sc3ccccc3[N+](=O)[O-])CC1C(c1cccc([N+](=O)[O-])c1)N2 (stereo unspecified) | 77* | 9 | -49 | 1 | 30
COc1ccc2ccc(O)c(CN3CC=C(c4ccccc4)CC3)c2c1 | 17 | -11 | -24 | 2 | 30*
Cc1cccc(-n2c(O)c(/C=C/C=Nc3ccccc3)c(=O)[nH]c2=O)c1 | 6 | -13 | -28 | 0 | -5
COc1cccc(CN2CCCCC2c2cccnc2)c1 (stereo unspecified) | 29 | 81* | 38 | -1 | 12
Cc1nc(CCl)cc(=O)[nH]1 | 6 | -5 | -2 | -3 | 15
